Columns and labels:
Test in all cases: PBM binding z-score (relative to random genomic background probes); higher = stronger binding; sequences stand for … in GC…GCGATTGACAGCGTAGAATGAAGG
[1] = tested on: FXR:RXRa (NR concentration 270 nM, RXRa partner concentration 90 nM)
How it was run: (§1)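 The probes on custom Agilent 4×180K protein-binding microarrays were double-stranded, with 34-nt variable regions bearing direct-repeat seeds, single-nucleotide variants, half-site ablations and random human genomic background sequences. Incubation lasted 1 h with ligand-free nuclear receptor dimers in PBS pH 7.4, 2% milk, 0.02% Triton X-100, 1 mM DTT, 0.2 mg/mL BSA and 0.4 mg/ml salmon testes DNA. Antibodies against each partner (one per run) detected bound dimers, and fluorescence scans were regression-normalized. Binding z-scores take the random background probes as reference.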

[2] = tested on: LXRa:RXRa (NR concentration 270 nM, RXRa partner concentration 90 nM)
How it was run: as §1

[3] = tested on: LXRa homodimer (NR concentration 270 nM)
How it was run: as §1

[4] = tested on: LXRb:RXRa (NR concentration 270 nM, RXRa partner concentration 90 nM)
How it was run: as §1

[5] = tested on: LXRb homodimer (NR concentration 270 nM)
How it was run: as §1

[6] = tested on: PPARa:RXRa (NR concentration 270 nM, RXRa partner concentration 90 nM)
How it was run: as §1

[7] = tested on: PPARg:RXRa (NR concentration 180 nM, RXRa partner concentration 90 nM)
How it was run: as §1

[8] = tested on: PPARg:RXRa 270nM:90nM, anti-RXR (NR concentration 270 nM, RXRa partner concentration 90 nM)
How it was run: as §1

[9] = tested on: PPARg:RXRa 30nM:10nM, anti-RXR (NR concentration 30 nM, RXRa partner concentration 10 nM)
How it was run: as §1

[10] = tested on: PPARg:RXRa 90nM:30nM, anti-RXR (NR concentration 90 nM, RXRa partner concentration 30 nM)
How it was run: as §1

[11] = tested on: PPARg:RXRa DBDmut IVT, anti-RXR (DBD mutation: RXRa K156A/R161A, NR concentration 270 nM, RXRa partner concentration 90 nM)
How it was run: as §1

[12] = tested on: PPARg:RXRa IVT, anti-PPARg (NR concentration 270 nM, RXRa partner concentration 90 nM)
How it was run: as §1

[13] = tested on: PPARg DBDmut:RXRa IVT, anti-PPARg (DBD mutation: PPARg1 K132A/R137A, NR concentration 270 nM, RXRa partner concentration 90 nM)
How it was run: as §1

[14] = tested on: PPARg DBDmut IVT, anti-PPARg (DBD mutation: PPARg1 K132A/R137A, NR concentration 270 nM)
How it was run: as §1

[15] = tested on: PPARg homodimer (NR concentration 180 nM)
How it was run: as §1

[16] = tested on: PXR:RXRa (NR concentration 270 nM, RXRa partner concentration 90 nM)
How it was run: as §1

[17] = tested on: PXR homodimer (NR concentration 270 nM)
How it was run: as §1

[18] = tested on: RARa:RXR (NR concentration 270 nM, RXRa partner concentration 90 nM)
How it was run: as §1

[19] = tested on: RARa homodimer (NR concentration 270 nM)
How it was run: as §1

[20] = tested on: RARb:RXRa (NR concentration 270 nM, RXRa partner concentration 90 nM)
How it was run: as §1

Row | Sequence | PBM binding z-score [1] | PBM binding z-score [2] | PBM binding z-score [3] | PBM binding z-score [4] | PBM binding z-score [5] | PBM binding z-score [6] | PBM binding z-score [7] | PBM binding z-score [8] | PBM binding z-score [9] | PBM binding z-score [10] | PBM binding z-score [11] | PBM binding z-score [12] | PBM binding z-score [13] | PBM binding z-score [14] | PBM binding z-score [15] | PBM binding z-score [16] | PBM binding z-score [17] | PBM binding z-score [18] | PBM binding z-score [19] | PBM binding z-score [20]
1 | CCGAGTAGGTTATGGGGTATTCAGGCAACGGTGA | 0.497 | 0.701 | 0.47 | 1.09 | 0.945 | 1.81 | 2.56 | 3.45 | 0.984 | 2.68 | 3.61 | 3.4 | -0.421 | -0.159 | 1.48 | 0.386 | 0.458 | 0.453 | 1.06 | 0.8
2 | CCTACCGGGCCATTCAGAGGTCATTGATCATATG | 3.15 | 4.65 | 6.83 | 4.07 | 0.358 | 3.77 | 1.05 | 2.26 | 0.311 | 1.27 | 0.333 | 1.62 | -0.171 | -0.538 | 2.87 | 5.36 | 2.87 | 5.57 | 0.404 | 3.29
3 | TCTCGGAGGACACGAAGGTGAGAGCTTTCCAGAG | -0.0901 | -0.338 | -0.832 | -0.756 | -1.18 | -0.0332 | 0.00837 | 0.718 | 1.9 | 0.958 | 1.32 | 0.688 | -0.824 | -1.52 | -0.651 | -0.315 | -0.615 | -0.0834 | -0.906 | 1.69
4 | CGTCAAAGTTCAAGGTAACGCAACAGAAAGCAGC | 6.65 | 5.28 | 2.35 | 3.52 | 1.08 | 4.51 | 4.65 | 5.25 | 2.32 | 4.14 | 0.947 | 2.53 | 0.438 | 0.38 | 3.41 | 4.06 | 3.14 | 3.59 | 1.14 | 5.15
5 | CGTGCAAGGTCAAGGTCAGTGAAAGAGACTCGAA | 7.71 | 5.78 | 1.12 | 4.86 | 0.639 | 6.13 | 6.66 | 6.55 | 2.87 | 5.51 | 3.53 | 4.59 | 1.6 | -0.363 | 4.25 | 4.99 | 1.2 | 5.11 | 2.15 | 5.53
6 | GCATATAGGTAATACAAGGTGTAAGTCCGATTGT | 0.0456 | -0.21 | -0.0292 | -0.487 | -0.137 | 0.159 | 0.975 | 0.539 | 0.405 | 0.179 | 4.05 | 2.41 | 0.78 | 0.908 | 0.475 | -0.257 | -0.0468 | 0.0684 | 0.804 | -0.269
7 | TCCTGTAGATCAAGCAGGTTAAGAAAGCCTGAGT | 0.115 | 0.256 | -0.387 | 0.136 | -1.12 | 0.563 | -0.537 | 1.19 | 2.38 | 1.42 | 1.36 | -0.00456 | 0.0504 | -0.299 | -0.486 | 0.372 | 0.0191 | 0.301 | -0.136 | 0.0343

Reference: the supplement of paper PMC6555819
